Shown are actives, neighbours in structure and some others; about 4.5% of the full set was active somewhere.
Rtt109 HAT inh – blocks Candida albicans Rtt109/Vps75 acetyltransferase activity. hit rate 0.16% among 330,000. inhibition, % at 34.9 µM. purified Rtt109/Vps75, ThioGlo CoA-SH fluorescence, 4 h. Q5AAJ8;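 active = inhibition of at least 50% in every replicate; inconclusive = best replicate reaches 50% inhibition but some replicates fall short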
Target sequence (Q5AAJ8 whole entry, looked up): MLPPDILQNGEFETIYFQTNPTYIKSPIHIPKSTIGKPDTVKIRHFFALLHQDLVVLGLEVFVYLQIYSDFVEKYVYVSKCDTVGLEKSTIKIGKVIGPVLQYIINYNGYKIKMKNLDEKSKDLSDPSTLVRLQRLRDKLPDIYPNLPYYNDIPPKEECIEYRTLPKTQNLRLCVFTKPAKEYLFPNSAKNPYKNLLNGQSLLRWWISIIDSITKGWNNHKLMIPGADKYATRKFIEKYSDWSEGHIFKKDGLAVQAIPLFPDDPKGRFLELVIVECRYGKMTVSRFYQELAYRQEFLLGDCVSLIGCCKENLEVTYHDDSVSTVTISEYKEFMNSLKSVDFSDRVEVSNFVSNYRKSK
Efflux pump inh – inhibitors of Candida antifungal efflux pumps expressed in yeast; S. cerevisiae Candida pump triplex, Nile Red efflux; inhibition, % at 10 µM; hit rate 0.44% among 330,000; AID 485275;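 active = plate passing quality check with inhibition over a set limit, or well fluorescence over plate mean plus 4 SD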;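 note: Nile Red retained in pooled yeast measured as flow cytometry median fluorescence; higher means more Nile Red kept so more efflux inhibition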
HDAC3 inh – blocks human histone deacetylase 3 | O15379 | recombinant HDAC3, fluorogenic peptide/trypsin coupled, fluorescence | inhibition, % at 8.3 µM | hit rate 0.15% among 320,000 | AID 2718; in the data active = inhibition above about 26%, passing the limit was not always enough; inconclusive = no clear call, values can overlap the other calls
Rce1 inh – inhibitors of yeast Ras-converting enzyme; hit rate 0.27% among 290,000; AID 2563; Q03530; calls only; yeast membranes, quenched prenylated peptide cleavage fluorescence;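 active = fall in fluorescence gain of 50% or more versus controls, with final raw signal at or below 3038400; inconclusive = same 50% fall but final raw signal above 3038400; inactive = fall in fluorescence gain under 50%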
ALR H2O2 inh – blocks human ALR sulfhydryl oxidase activity; P55789; purified ALR, DTT oxidation, H2O2 HRP-luminol luminescence; inhibition, % (no concentration beside the values); hit rate 3.8% among 290,000;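 active = mean replicate inhibition above about 79%, with every replicate also reaching it, limit read from the data; inconclusive = only one of the two criteria met; inactive = mean below limit and not every replicate reaching it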
Target sequence (P55789 whole entry, looked up): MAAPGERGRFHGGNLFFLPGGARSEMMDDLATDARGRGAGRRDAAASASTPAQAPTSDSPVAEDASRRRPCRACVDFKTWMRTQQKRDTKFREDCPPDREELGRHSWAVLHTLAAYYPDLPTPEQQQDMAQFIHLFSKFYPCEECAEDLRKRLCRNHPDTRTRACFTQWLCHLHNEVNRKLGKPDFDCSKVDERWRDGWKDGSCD
GRK2 aptamer HTS – human GRK2 inhibition via aptamer displacement; P25098; hit rate 0.59% among 330,000; inhibition of aptamer binding, % at 10 µM; AID 488847; bead flow cytometry, FAM-aptamer displacement from GRK2;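 active = inhibition of aptamer binding above 40%, roughly 3 SD of noise, on plates passing a quality check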;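 note: median bead fluorescence of bound FAM aptamer so fluorescent compounds give negative values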
Each line names hits and unclear results; the compound was inactive in the other large screens.

O=C(COC(=O)/C=C/C(=O)N1CCN(c2ccccc2)CC1)NCc1ccc(F)cc1	none
N#C/C(=C\C=C\c1ccccc1[N+](=O)[O-])C(=O)NC1CCCCC1	ALR H2O2 inh 99
COc1ccccc1-c1nnc(Nc2nc3c(OC)cccc3s2)o1	none
CCOc1cc(/C=N/NC(=O)c2ccc(=O)n(C)c2)ccc1O	HDAC3 inh inconclusive, ALR H2O2 inh 98.9
Cc1occc1C(=O)N1CCCC(Nc2ccc(C(C)C)cc2)C1 (stereo not drawn)	ALR H2O2 inh 98.7
COc1ccc(-c2nc(CS(=O)CC(=O)NC3CCCCC3C)c(C)o2)cc1OC (stereo not drawn)	ALR H2O2 inh 99
CCOC(=O)C1=C(C)NC2=C(C(=O)CC(C)(C)C2)C1c1ccc2c(c1)CCCN2C (stereo not drawn)	ALR H2O2 inh 99.1
COc1ccc(C(=O)Nc2ccc(C)cc2C(=O)c2ccccc2)c(OC)c1	ALR H2O2 inh 97
Nc1ccc(-c2nc3c(Cl)c(N)ccc3[nH]2)cc1	ALR H2O2 inh 98.5
COc1ccc(CNC(=O)CS(=O)Cc2nc(-c3ccccc3C)oc2C)cc1 (stereo not drawn)	ALR H2O2 inh 99
CCc1ccc(N2C(=O)c3sc4nnc(C)c(=O)n4c3C2=O)cc1	none
CCNC(=O)N(C)C[C@H]1N[C@@](CC)(C(=O)OC)[C@H]2C(=O)N(Cc3ccccc3)C(=O)[C@@H]12	none (no result: Rce1 inh, ALR H2O2 inh)
CCc1sc(C(=O)Nc2ccc3c(c2)OCCO3)cc1Br	none
Cc1ccc(NC(=O)CSc2nc3sc(C)cc3c(=O)n2C)cc1	none
COc1cc(C(=O)Nc2ccc(N(C)C)cc2)c([N+](=O)[O-])cc1OC	ALR H2O2 inh 88.9
CC(O)CSc1nc2c(c(=O)[nH]c(=O)n2C)n1Cc1ccccc1Cl (stereo not drawn)	none
Cc1coc2cc3oc(=O)c(Cc4ccccc4)c(C)c3cc12	none
CCOc1ccc(S(=O)(=O)Nc2nc3ccccc3nc2Nc2ccc(N3CCOCC3)cc2)cc1	ALR H2O2 inh 93
O=C(CN1C(=O)NC2(CCCC2)C1=O)N1CCN(S(=O)(=O)c2cccc(C(F)(F)F)c2)CC1	none (no result: Rtt109 HAT inh)
O=C(NCCCNC(=O)c1cccnc1)c1ccc(Cl)cc1	none
COc1ccc(-c2cc(=O)oc3c(O)c(O)ccc23)cc1	ALR H2O2 inh 99
CN(C)CCNc1c(N)c(=O)oc2ccccc12	none
COCCNC(=O)CS(=O)Cc1nc(-c2ccccc2C)oc1C (stereo not drawn)	ALR H2O2 inh 98
CN(C)c1ccc(N=c2sc3ccccc3n2C)cc1	ALR H2O2 inh 98.8 (no result: Rtt109 HAT inh)
COCCN(CC(=O)Nc1cccc(C)c1C)C(=O)c1oc2c(Cl)cccc2c1C	none (no result: Rce1 inh)
Cc1cccc(C)c1Nc1nnc(SCC(=O)c2ccc(Br)s2)s1	HDAC3 inh 27
Cc1ccc(Cl)cc1S(=O)(=O)N1CCC(C(=O)NC2CCN(Cc3ccccc3)CC2)CC1	none
OCC1OC(Oc2cccc3ccccc23)C(O)C(O)C1O (stereo not drawn)	none
CC(C)c1ccc(NC2CCCN(C(=O)c3cnc4ccccn4c3=O)C2)cc1 (stereo not drawn)	ALR H2O2 inh 94.5
Cc1ccc(S(=O)(=O)Nc2ccc3cn[nH]c3c2)cc1	none (no result: Rce1 inh)
c1ccc2[nH]c(C3CC3)nc2c1	none
COc1ccc(NC(=O)CCC(=O)c2cccs2)cc1Cl	none
CCN1CCn2c3c(c4cc(C)ccc42)CCCC31 (stereo not drawn)	ALR H2O2 inh 98.3
O=C(NCc1cccnc1)c1ccccc1CCc1ccccc1	none
Cc1ccc(-c2csc(N3CCC(C(N)=O)CC3)n2)cc1	none (no result: Rce1 inh)
O=C(CSC1=NS(=O)(=O)c2ccccc2N1)Nc1ccc(F)cc1	ALR H2O2 inh 96.7
CCCC(=O)n1nc(-c2ccccc2)nc1SC	HDAC3 inh 32.0
CC(C)C[C@@H](CO)N1CCN(Cc2ccc([N+](=O)[O-])cc2)CCC1=O	none (no result: ALR H2O2 inh)
O=C(CC1SCCNC1=O)Nc1cccc([N+](=O)[O-])c1 (stereo not drawn)	none (no result: HDAC3 inh)
CCOC(=O)c1ccc(NC(=O)C2CCN(S(=O)(=O)c3c(C)nn(C)c3C)CC2)cc1	ALR H2O2 inh 98 (no result: HDAC3 inh)
CCOC(=O)c1nn(-c2ccc(F)cc2)c(=O)c(C#N)c1C	none
Cc1ccccc1-c1nc(CS(=O)CC(=O)NCc2ccccc2)c(C)o1 (stereo not drawn)	ALR H2O2 inh 98
C=CCNC(=O)c1ccc(CSc2nc3ccccc3s2)cc1	ALR H2O2 inh 98.8
Cc1ccccc1C(=O)NC(NC(=S)Nc1ccc(S(N)(=O)=O)cc1)C(Cl)(Cl)Cl (stereo not drawn)	Rtt109 HAT inh 58.3
O=C(CCl)N(c1ccc(Cl)cc1)c1c[nH]c2ccccc12	ALR H2O2 inh 98
CC(=O)N1CCOc2ccc(S(=O)(=O)NC(C)c3ccccc3)cc21 (stereo not drawn)	none
CCC(=O)N1CCc2cc(S(=O)(=O)NCCC(=O)N3CCN(c4cccc(C)c4)C(C)C3)ccc21 (stereo not drawn)	ALR H2O2 inh 98
Cc1c(C)n(Cc2ccc(F)cc2)c2ccc(C(=O)NCCCN3CCOCC3)cc12	none
CCOc1c(Br)cc(/C=C(\C#N)C(=O)NC2CC2)cc1OC	none
Cc1oc(-c2ccc(Cl)cc2)nc1CS(=O)CC(=O)NC1CCCC1 (stereo not drawn)	ALR H2O2 inh 99
CCOc1ccccc1C1C2C(=O)N(c3ccccc3)C(=O)C2ON1c1ccccc1 (stereo not drawn)	GRK2 aptamer HTS 94.0
Cc1ccc2nc(C)cc(C(=O)N3CCCC(CO)(Cc4ccccc4C)C3)c2c1 (stereo not drawn)	HDAC3 inh inconclusive
O=C(CC1OC(=O)c2ccccc21)Nc1cc(S(=O)(=O)N2CCOCC2)ccc1OCC(F)(F)F (stereo not drawn)	none
CCc1ccc(NC(=O)/C(C#N)=C\c2ccc(OC)c(C(=O)O)c2)cc1	ALR H2O2 inh 99
O=C(c1ccccc1-c1ncc[nH]1)N1CCCC(Nc2ccc(F)cc2)C1 (stereo not drawn)	ALR H2O2 inh 99 (no result: Rce1 inh)
COC(=O)COc1ccccc1C(N)=O	none
COc1ccccc1CNC(=O)/C=C/c1ccc(S(=O)(=O)NCc2ccco2)cc1	GRK2 aptamer HTS 62.0 (no result: HDAC3 inh, ALR H2O2 inh)
O=C(Nc1ccc([N+](=O)[O-])cc1Cl)c1cc(Cl)ccc1O	none (no result: Rce1 inh)
O=C(CSc1nnc(-c2ccc(F)cc2)c2ccccc12)Nc1ccccc1	ALR H2O2 inh 99.4
Cc1ccc(C(=O)N[C@H](C(=O)NC2CCCCC2)C(C)C)cc1	none (no result: Rce1 inh, ALR H2O2 inh)
Cc1ccc(F)c(NC(=O)/C(C#N)=C(\O)c2ccc(C(C)(C)C)cc2)c1	none
CCCCN(Cc1ccccc1)C(=O)C1CCC(=O)N(CCc2ccccn2)C1 (stereo not drawn)	none
CCn1cnc2c1c(=O)n(CC(=O)OC(C)C(N)=O)c(=O)n2Cc1ccccc1 (stereo not drawn)	none
COc1cc(/C=C(/NC(=O)c2ccccc2)C(=O)Nc2ccc(O)cc2)c([N+](=O)[O-])cc1OC	ALR H2O2 inh 99.4
CCOc1ccc(CSC(=N)N)cc1	ALR H2O2 inh 98
COC(=O)Nc1ccc(SCC(=O)c2cccc([N+](=O)[O-])c2)cc1	ALR H2O2 inh 99.0
Cc1cc(NC(=O)CSc2nccn2-c2ccc(Cl)cc2)no1	ALR H2O2 inh 98.9
CCOc1ccc(S(=O)(=O)N2CCCCC2)cc1NC(=O)Cc1ccsc1	none (no result: Rce1 inh, ALR H2O2 inh)

Screens (PubChem)
